In the supplement of paper PMC9262897, “Low-cost anti-mycobacterial drug discovery using engineered E. coli” (Nature Communications, 2022) one finds growth data, which are given here for 40 molecules.

Structures can show the parent of a compound that is named as a salt. ± gives the standard deviation of the averaged measurements.

In the assay the test system is E. coli TESEC Alr+ wild-type control. Put plainly: growth (OD600 after 10 h); higher = more growth (less inhibition). As to conditions: compound 0.1 mM; raw OD600 reference: median of DMSO wells 0.49, cell-free background 0.052. As to the method:
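TESEC Mtb Alr E. coli (ΔaraC ΔtolC ΔentC Δalr ΔdadX, arabinose-inducible Mtb Alr) or the Alr+ wild-type control strain, grown in defined M9-fructose medium without D-alanine in 96-well plates with Prestwick library compounds at 0.1 mM and 1% DMSO. Low Alr induction is 0.1 µM arabinose and high induction is 10 mM arabinose.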
Molecule `Cc1ccsc1/C=C/C1=NCCCN1C` [Morantel tartrate] showed a growth of 0.513 ± 0.029.
For `CC(C)(S)C(N)C(=O)O` (racemic) [D,L-Penicillamine] the value was 0.437 ± 0.0091; for `C=C1c2c(Cl)ccc(O)c2C(O)=C2C(=O)[C@]3(O)C(O)=C(C(N)=O)C(=O)[C@@H](N(C)C)[C@@H]3[C@@H](O)[C@H]12.O=C(O)c1cc(S(=O)(=O)O)ccc1O` [Meclocycline sulfosalicylate], 0.05223 ± 0.00012; for `CN(C)CCCOc1nn(Cc2ccccc2)c2ccccc12` [Benzydamine hydrochloride], 0.452 ± 0.0099.
For `CC(C(=O)O)c1ccc2c(c1)Cc1cccnc1O2` (stereo not given) [Pranoprofen] the value was 0.4398 ± 0.0017; for `CN(C)CCC=C1c2ccccc2C=Cc2ccccc21` [Cyclobenzaprine hydrochloride], 0.5608 ± 0.002; for `C[C@H]1NC(=O)NC1=O` [Methylhydantoin-5-(D)], 0.607 ± 0.018.
For `C[C@@H]1C[C@H]2[C@@H]3C[C@H](F)C4=CC(=O)C=C[C@]4(C)[C@@]3(F)[C@@H](O)C[C@]2(C)[C@@]1(O)C(=O)CO` [Flumethasone] the value was 0.543 ± 0.0085; for `O=C(O)c1cc(=O)c2c(OCC(O)COc3cccc4oc(C(=O)O)cc(=O)c34)cccc2o1` [Cromolyn disodium salt], 0.602 ± 0.064; for `CC(CN(C)C)C(C)(O)Cc1ccc(Cl)cc1` (stereo not given) [Clobutinol hydrochloride], 0.588 ± 0.083.
For the molecule `Nc1nc(F)nc2c1ncn2[C@@H]1O[C@H](CO)[C@@H](O)[C@@H]1O` [Fludarabine], the growth came to 0.626 ± 0.044.
As for `O=C(NCC1CCCCN1)c1cc(OCC(F)(F)F)ccc1OCC(F)(F)F` (stereo not given) [Flecainide acetate], the figure is 0.495 ± 0.081; as for `CN1CCN(CC(=O)N2c3ccccc3C(=O)Nc3cccnc32)CC1` [Pirenzepine dihydrochloride], 0.531 ± 0.061.
On to `C=CCSCC1Nc2cc(Cl)c(S(N)(=O)=O)cc2S(=O)(=O)N1` (stereo not given) [Althiazide], for which the growth came out at 0.444 ± 0.049.
`O=C(O)CCc1nc(-c2ccccc2)c(-c2ccccc2)o1` [Oxaprozin] yielded a growth of 0.381 ± 0.039.
For `CNC(=O)c1c(I)c(C(=O)NCC(=O)Nc2c(I)c(C(=O)O)c(I)c(C(=O)NCCO)c2I)c(I)c(N(C)C(C)=O)c1I` [Ioxaglic acid] the value was 0.606 ± 0.023; for `COc1ccc2[nH]c([S+]([O-])Cc3ncc(C)c(OC)c3C)nc2c1` (stereo not given) [Omeprazole], 0.409 ± 0.01; for `O=P(O)(O)C(Cl)(Cl)P(=O)(O)O` [Clodronate], 0.528 ± 0.084.
For `Cc1scc2c1N(C(=O)CN1CCN(C)CC1)c1ccccc1NC2=O` [Telenzepine dihydrochloride] the value was 0.545 ± 0.024; for `CCCCC1C(=O)N(c2ccccc2)N(c2ccc(O)cc2)C1=O` (stereo not given) [Oxyphenbutazone], 0.436 ± 0.036; for `COc1ccc(/C=C/C(=O)Nc2ccccc2C(=O)O)cc1OC` [Tranilast], 0.452 ± 0.0089.
For `O=C(Cn1ccnc1[N+](=O)[O-])NCCO` [Etanidazole] the value was 0.471 ± 0.019.
With `Nc1ccc(C(=O)O)c(O)c1` [4-aminosalicylic acid], the growth stood at 0.545 ± 0.044.
As for `C#C[C@]1(OC(C)=O)CC[C@H]2[C@@H]3CCC4=C[C@@H](OC(C)=O)CC[C@@H]4[C@H]3CC[C@@]21C` [Ethynodiol diacetate], the figure is 0.4 ± 0.018; as for `O=C(O)Cc1cc(I)c(Oc2ccc(O)c(I)c2)c(I)c1` [Tiratricol, 3,3',5-triiodothyroacetic acid], 0.0593 ± 0.0022.
For `NS(=O)(=O)c1cc(C(=O)O)cc(N2CCCC2)c1Oc1ccccc1` [Piretanide] the value was 0.444 ± 0.0057.
Turning to `COc1cc2ncnc(Nc3ccc(F)c(Cl)c3)c2cc1OCCCN1CCOCC1` [Gefitinib], the growth was determined as 0.496 ± 0.03.
As to `CC(=O)N[C@@H](CC(=O)N[C@@H](CCC(=O)O)C(=O)O)C(=O)O` [Spaglumic acid], the growth worked out at 0.522 ± 0.037.
In turn, `C=C1/C(=C\C=C2/CCC[C@]3(C)[C@@H]([C@H](C)CCCC(C)C)CC[C@@H]23)C[C@@H](O)C[C@@H]1O` [Alfacalcidol] had a growth of 0.146 ± 0.0019.
For `CCN(CC)CCOC(=O)C(c1ccccc1)C1CCCCC1` (stereo not given) [Drofenine hydrochloride] the value was 0.428 ± 0.026; for `CC(C(=O)O)c1ccc(C(=O)c2cccs2)cc1` (stereo not given) [Suprofen], 0.605 ± 0.029.
As for `COc1cc(C)nc(-n2nc(C)cc2OC)n1` [Epirizole], the figure is 0.493 ± 0.031.
As for `Nc1cc(C(Cl)=C(Cl)Cl)c(S(N)(=O)=O)cc1S(N)(=O)=O` [Clorsulon], the figure is 0.53 ± 0.0087.
`NC(N)=Nc1nc(CSCC/C(N)=N/S(N)(=O)=O)cs1` [Famotidine] had a growth of 0.465 ± 0.058.
For `CC(=O)SCC(Cc1ccccc1)C(=O)NCC(=O)OCc1ccccc1` (stereo not given) [Racecadotril] the value was 0.502 ± 0.028; for `CN(C)CCCN1c2ccccc2CCc2ccc(Cl)cc21` [Clomipramine hydrochloride], 0.202 ± 0.26; for `CCN(CCO)CCCC(C)Nc1ccnc2cc(Cl)ccc12` (stereo not given) [Hydroxychloroquine sulfate], 0.54 ± 0.024.
For `CC(C)(C)NC[C@H](O)COc1ccccc1C1CCCC1` [Penbutolol sulfate] the value was 0.429 ± 0.019.
For the molecule `Cc1cn([C@H]2C=C[C@@H](CO)O2)c(=O)[nH]c1=O` [Stavudine], the growth was 0.512 ± 0.037.
For `CC1=Nc2ccc(Cl)cc2S(=O)(=O)N1` [Diazoxide] the value was 0.465 ± 0.041.
